Screening results (PubChem BioAssay)
Kir21 block – inhibitors of mouse Kir2.1 inward-rectifier potassium channel; P35561; 310,000 compounds, 0.85% hits; B-score at 10 µM; HEK293-Kir2.1, FluxOR thallium flux fluorescence; stronger effect = lower value; AID 1672;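 active = fluorescence ratio B-score at or below minus 3 SD of library scores, with starting-brightness B-score within 2 SD, cut at about -4.2 in these data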;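 note: channel flux triggered by added potassium and thallium sulfate stimulus; B-score of peak minus minimum fluorescence over baseline after thallium stimulus; more negative B-score means stronger Kir2.1 block with less thallium influx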
Target sequence (P35561 whole entry, looked up): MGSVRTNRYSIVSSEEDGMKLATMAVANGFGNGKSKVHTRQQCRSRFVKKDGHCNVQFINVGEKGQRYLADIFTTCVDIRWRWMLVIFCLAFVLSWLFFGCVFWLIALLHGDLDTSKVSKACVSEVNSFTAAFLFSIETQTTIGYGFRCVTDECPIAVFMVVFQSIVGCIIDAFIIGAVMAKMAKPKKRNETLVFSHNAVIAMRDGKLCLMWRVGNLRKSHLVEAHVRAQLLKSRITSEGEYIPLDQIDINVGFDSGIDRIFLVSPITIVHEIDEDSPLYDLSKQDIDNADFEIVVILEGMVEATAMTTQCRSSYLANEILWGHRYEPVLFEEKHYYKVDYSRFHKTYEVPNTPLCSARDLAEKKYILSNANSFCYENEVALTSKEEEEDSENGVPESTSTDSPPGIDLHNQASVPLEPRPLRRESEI
TMEM16A inh – blocks the mouse calcium-activated chloride channel TMEM16A; Q8BHY3; HEK293 TMEM16A/YFP iodide influx fluorescence, ionomycin; normalized B-score (activity score, 25-100; higher = stronger inhibition) at 10 µM; 310,000 compounds, 1.2% hits; AID 588511;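 active = ratio plate-corrected score three or more library SD toward inhibition, starting fluorescence score within five deviations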;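 note: score derived from kinetic fluorescence span divided by baseline fluorescence per well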
KCNK3 block – human KCNK3 channel inhibition, primary screen; O14649; AID 602410; CHO-KCNK3 thallium flux, FluxOR fluorescence; stronger effect = lower value; B-score at 10 µM; 340,000 compounds, 0.84% hits;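 active = B-score under library mean minus 4 SD, starting fluorescence ratio at most library mean plus 5 SD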;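 note: more negative B-score means stronger inhibition of thallium flux through KCNK3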
TMEM16A act – mouse TMEM16A channel activation, primary screen; AID 623877; 340,000 compounds, 0.3% hits; B-score at 10 µM; Q8BHY3; HEK293 TMEM16A/YFP-H148Q/I152L, iodide quench fluorescence; stronger effect = lower value;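 active = fluorescence-ratio B-score plate-corrected deviation score at least 3 library SD below zero, with starting fluorescence score within 5 deviations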;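 note: channel opened by trigger with iodide after compound preincubation; score built on the fluorescence ratio of max minus min over baseline; more negative score means more quench and so TMEM16A activation or potentiation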
KCNK9 inh – inhibitors of human KCNK9 two-pore domain potassium channel | AID 488922 | 310,000 compounds, 1.2% hits | B-score at 10 µM | HEK293 KCNK9, FluxOR thallium flux fluorescence; stronger effect = lower value | Q9NPC2;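 active = ratio B-score over 3 SD below the library mean, with starting fluorescence within 5 SD of its mean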;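 note: negative B-score means less thallium flux so channel inhibition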
KCNK9 inh conf – human KCNK9 inhibitor confirmation | shares compounds with KCNK9 inh | HEK293 KCNK9 cells, FluxOR thallium flux fluorescence | inhibition, % at 10 µM | 4,900 compounds, 43% hits;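 active = thallium signal inhibited by more than 5 SD of the compound-free buffer control wells, on both duplicate plates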
Kir21 sel – tests whether KCNK9 modulators also affect mouse Kir2.1 | inhibition, % at 10 µM | 4,900 compounds, 4% hits | shares compounds with KCNK9 inh | AID 492993 | Kir2.1 cells, FluxOR thallium flux fluorescence;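 active = thallium signal drop more than 5 SD beyond the mean of the no-compound control wells, seen in both duplicate plates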;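 note: signal is fluorescence rise after thallium addition divided by baseline fluorescence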
KCNK9 uninduced – second check of KCNK9 modulator effects in non-induced HEK293 cells | shares compounds with KCNK9 inh | FluxOR thallium flux | inhibition, % at 10 µM | 4,900 compounds, 40% hits;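 active = thallium signal drop beyond 5 SD of the untreated control mean, on both duplicate plates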
Each line names hits and unclear results; the compound was inactive in the other large screens (follow-up assays come after a bar, where shown). Compounds with a hit are over-represented: about 3.5% of the library has one in this group of screens.

CCOC(=O)[C@@H]1[C@H]2COc3cc(OC)ccc3[C@@H]2N2C(=O)N(c3ccccc3)C(=O)[C@]12C	none (no result: Kir21 block, TMEM16A inh, KCNK9 inh)
O=C(Cc1ccccc1)c1ccc(O)cc1O	none (no result: Kir21 block, TMEM16A inh, KCNK9 inh)
O=C(CCCSc1ccc(Cl)cc1)Nc1ccccc1O	none | KCNK9 inh conf inactive | Kir21 sel inactive | KCNK9 uninduced inactive
CC1(C)Oc2ccc3ccc(=O)oc3c2/C(=C/NC2CCCCC2)C1=O	KCNK9 inh -11 | KCNK9 inh conf 35% | Kir21 sel inactive | KCNK9 uninduced 34%
Fc1ccccc1N1CCN(C2CCCN(Cc3cccc(C(F)(F)F)c3)C2)CC1 (configuration not stated)	none | KCNK9 inh conf inactive | Kir21 sel inactive | KCNK9 uninduced inactive
Cc1cc(C)c2[nH]c(=O)c(CN(Cc3cccnc3)C(=S)NCCCN(C)C)cc2c1	none
CCOc1ccc(-c2cc(NC(=O)c3c(F)cccc3F)c(C(=O)O)s2)cc1	none (no result: TMEM16A act) | KCNK9 inh conf inactive | Kir21 sel inactive | KCNK9 uninduced inactive
C=CCN=C(NC#N)SCc1ccccc1	none
COc1cccc(CC(=O)OC(C)C(=O)Nc2ccc(N3CCOCC3)cc2)c1 (configuration not stated)	none
CCCCN(CC)CCCNC(=O)c1cc2cc3ccc(OC)cc3nc2o1	none
N/C(Cc1ccc(Cl)cc1)=N\OC(=O)c1ccc2ccccc2c1	none
O=C1c2ccccc2C(=O)N1C1C(=O)N2CCSC12C(=O)OCc1ccccc1 (configuration not stated)	none (no result: Kir21 block, TMEM16A inh, KCNK9 inh)
COc1ccc(CCNC(=O)CSc2nnc3ccc(-c4cccnc4)nn23)cc1OC	none
CC(C)OC(=O)CSc1nc2ccccc2s1	none (no result: Kir21 block, KCNK9 inh)
CCSCC1COC(c2cccn2Cc2ccc(C)cc2)=N1 (configuration not stated)	none | KCNK9 inh conf inactive | Kir21 sel inactive | KCNK9 uninduced 26%
Cc1ccc(-c2ccc(C(=O)Nc3cccc(F)c3)o2)c2ccccc12	none | KCNK9 inh conf inactive | Kir21 sel inactive | KCNK9 uninduced inactive
CCOC(=O)C1(CCCc2ccccc2)CCN(C2CCSCC2)CC1	none (no result: TMEM16A inh) | KCNK9 inh conf inactive | Kir21 sel inactive | KCNK9 uninduced inactive
Cc1ccc([C@H]2C(C(=O)O)=CC[C@@H](c3cccc(Cl)c3)N2S(=O)(=O)c2ccc(C)cc2)cc1	none (no result: Kir21 block, TMEM16A inh, TMEM16A act, KCNK9 inh)
COc1ccccc1N(C)S(=O)(=O)c1ccc(C)c(C(=O)Nc2nccs2)c1	none
COc1cc(CN2CCN(c3ccc(C)cc3)CC2)cc([N+](=O)[O-])c1O	none (no result: KCNK3 block, TMEM16A act)
CC(C)c1ccccc1-n1c(SCc2cc(=O)oc3ccc4ccccc4c23)nnc1-c1cccnc1	KCNK9 inh -11 | KCNK9 inh conf 50% | Kir21 sel inactive | KCNK9 uninduced inactive
CCOC(=O)c1ccc(-n2c(C)nc3c(cnn3-c3ccccc3Cl)c2=O)cc1	none | KCNK9 inh conf inactive | Kir21 sel inactive | KCNK9 uninduced inactive
COc1ccc(S(=O)(=O)N2CCOCC2)cc1NC(=O)COC(=O)c1oc2ccccc2c1C	none (no result: Kir21 block, TMEM16A inh, KCNK9 inh)
Cc1ccc(C2CC2c2n[nH]c(=S)n2-c2ccc(C)cc2)cc1 (configuration not stated)	none | KCNK9 inh conf inactive | Kir21 sel inactive | KCNK9 uninduced inactive
CN(C)CCOc1cc(Cl)cc(Cl)c1	none
O=C(Nc1cccc2ccccc12)c1cn(-c2ccccc2)nc1-c1cccs1	KCNK3 block -9.5, KCNK9 inh -10 | KCNK9 inh conf 50% | Kir21 sel inactive | KCNK9 uninduced 24%
COc1ccc(S(=O)(=O)NCc2ccc(C(=O)N3CCN(Cc4ccccc4)CC3)cc2)cc1	none
Cc1cc(C(=O)N2CCCC(N3CCN(c4cccc(Cl)c4)CC3)C2)nn1C (configuration not stated)	none
CCCCN(C)C(=O)c1cccc(OC2CCN(CC(C)(C)C)CC2)c1	KCNK9 inh -12 | KCNK9 inh conf inactive | Kir21 sel inactive | KCNK9 uninduced inactive
O=C(Nc1cccc(-c2nnc(-c3ccccc3)o2)c1)c1ccco1	none
Cc1ccc(C)n1-n1cnc2sc(-c3ccccc3)cc2c1=O	KCNK9 inh -14 | KCNK9 inh conf 44% | Kir21 sel inactive | KCNK9 uninduced 26%
O=C(/C=C/c1cccc([N+](=O)[O-])c1)NCCSCc1ccc(Cl)cc1	KCNK9 inh -9 | KCNK9 inh conf 54% | Kir21 sel inactive | KCNK9 uninduced 32%
CCN(CC)S(=O)(=O)c1cc(C(=O)N2CCc3ccccc32)ccc1Cl	none | KCNK9 inh conf inactive | Kir21 sel inactive | KCNK9 uninduced inactive
COc1ccc(N(CC(=O)N2CCN(C)CC2)S(=O)(=O)c2ccccc2)cc1	none
CCc1ccc(C(=O)COC(=O)c2cccnc2Cl)cc1	none
Cc1nn(Cc2ccc(Cl)cc2Cl)c(C)c1NC(=O)c1sc2ccccc2c1Cl	none
COc1ccc(COC(=O)CCNC(=O)c2ccc(Cl)cc2)cc1	none
CCOC(=O)c1oc2ccccc2c1NC(=O)c1ccccc1OC	KCNK9 inh -8.9 | KCNK9 inh conf 34% | Kir21 sel inactive | KCNK9 uninduced inactive
CC/C(=N\N=C1\SC(C)C(=O)N1Cc1ccco1)c1ccccc1 (configuration not stated)	none | KCNK9 inh conf inactive | Kir21 sel inactive | KCNK9 uninduced 26%
CCOc1ccc(NC(=O)CCC(=O)NNC(=O)c2ccc(Br)o2)cc1	none
Cc1ccc(NC(=O)C2CCN(C(=O)c3ccco3)CC2)cc1C	none
Cc1ccc(OCc2nc(-c3ccccc3)no2)c(C)c1	none | KCNK9 inh conf inactive | Kir21 sel inactive | KCNK9 uninduced 40%
COc1cc(C(=S)N2CCCC2)cc(OC)c1O	none
COc1ccc(CCOC(=O)c2ccc(NC(=O)CC#N)cc2)cc1	none
COc1ccc(S(=O)(=O)N2CCOC2CNC(=O)C(=O)NCCCc2ccccc2)cc1 (configuration not stated)	none
CCc1ccc(NC(=O)C2CCN(S(=O)(=O)c3ccc4[nH]c(=O)ccc4c3)CC2)cc1	none
COc1ccc(-c2ncc(CN3CCN(CCC(C)C)C(CCO)C3)cn2)cc1 (configuration not stated)	none
O=C(c1ccc(=O)[nH]n1)N1CCN(S(=O)(=O)c2ccc(C(F)(F)F)cc2)CC1	none (no result: Kir21 block, TMEM16A inh, KCNK9 inh)
